Shiga inhibitor – A qHTS for Small Molecule Inhibitors of Shiga Toxin | Vero cells, Shiga toxin protein synthesis inhibition reporter | inhibition, % at 38.7 µM | hit rate 9.2% among 290,000; in the data active = inhibition mostly above about 28%, no sharp cut-off; inactive = mostly below about 43%
Pf growth 48h – Primary qHTS for delayed death inhibitors of the malarial parasite plastid, 48 hour incubation | hit rate 5.9% among 310,000 | AID 504832, 2011 | Potency, µM (titrated, usually from 28.7 µM), usual class: inhibitors | P. falciparum luciferase growth in erythrocytes, 48 h; active = well fitted inhibition curve with a large enough effect; inconclusive = small, poorly fitted or top-dose-only effect, or another doubt; inactive = no such curve, though single readings can be large or run the other way
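Luciferase-expressing P. falciparum in infected erythrocytes (2% hematocrit, 0.1% parasitemia final) in RPMI 1640/0.5% Albumax were exposed to compound for 48 hours at 37 C, 5% CO2; growth read as luminescence.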
CHX counter – Cycloheximide Counterscreen for Small Molecule Inhibitors of Shiga Toxin | cell reporter, cycloheximide protein synthesis inhibition counterscreen | max response, % | hit rate 12% among 300,000 | AID 2314, 2010; in the data active = max response mostly above about 13%, no sharp cut-off; inactive = mostly below about 14%; also: read at 38.3 µM for the half of the compounds with a filed dose
NS1 inh – qHTS Assay for Inhibitors of Influenza NS1 Protein Function | Potency, µM (doses to about 46.1 µM) | hit rate 0.4% among 270,000 | AID 2326, 2010; also: actives are rising curves; nearly all actives have a fitted effect of over 50% in size
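A cell-based growth assay was used: compounds that relieve NS1-induced slow growth of budding yeast raise OD600. Assay medium was yeast nitrogen base with ammonium sulphate and -URA supplement, pH 6.0, with 2% galactose.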
SARS PLP yeast – qHTS of Yeast-based Assay for SARS-CoV PLP | S. cerevisiae expressing SARS-CoV PLpro, growth rescue | Potency, µM (top dose mostly 32.9 µM), hits mostly activators | hit rate 0.19% among 330,000 | AID 485353, 2010; also: nearly all actives have a fitted effect of over 55% in size
Pf growth 96h – Primary qHTS for delayed death inhibitors of the malarial parasite plastid, 96 hour incubation | P. falciparum luciferase reporter growth, 96 h | Potency, µM (series often up to 28.7 µM), most hits filed as inhibitors | hit rate 6.9% among 320,000; active = well fitted inhibition curve with a large enough effect; inconclusive = small, poorly fitted or top-dose-only effect, or another doubt; inactive = no such curve, though single readings can be large or run the other way
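Plates of compound plus infected erythrocytes (2% hematocrit, 0.05% parasitemia final) incubate 96 hours, 37 C, 5% CO2. Detection reagent added; reduced luminescence from the parasites' luciferase reporter flags inhibition.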
Numbers stand for hits; n = inactive; u = inconclusive; x = no result shown; [ ] = dose if it differs, or a comment. Shown are actives, neighbours in structure and some others; about 21% of the full set was active somewhere. Unless noted, calls follow the shape of the full dose curve.

SMILES | Shiga inhibitor | Pf growth 48h | CHX counter | NS1 inh | SARS PLP yeast | Pf growth 96h
COc1cc2c3c(c1)c(C1=NC(=S)NC1=O)c(O)n3C(C)(C)C=C2C | n | x | 21 | n | n | n
Cc1cccc(Nc2nc3ccccc3s2)c1C | 100 | n | 49 | n | n | n
Nc1nnc(-c2cccnc2)s1 | n | n | n | n | n | n
O=C(C1=C(O)C(=O)N(CCN2CCOCC2)C1c1ccc([N+](=O)[O-])cc1)c1cccs1 (stereo not given) | n | n | n | n | n | n
CC(CC(F)(F)F)N1CCC(n2nccc2NC(=O)CCCc2ccccc2)CC1 (stereo not given) | n | n | n | n | n | u
CC(C)CNC(=S)NNC(=O)c1csc2c1CCC(C)C2 (stereo not given) | n | x | n | n | n | 6.57µM
O=C(Nc1ccc(F)cc1F)c1ccc2c(=O)n3c(nc2c1)CCC3 | x | n | x | x | n | n
COc1ccccc1CC(=O)NCc1csc(-c2cccs2)n1 | 68.0 | n | 46.6 | n | n | n
O=C(O)C/C(=C\c1ccc(N2CCOCC2)c([N+](=O)[O-])c1)c1nc2ccccc2s1 | n | u | 20 | n | n | u
CC(=O)N(c1ccc(Cl)cc1)c1c[nH]c2ccccc12 | n | 12µM | n | n | n | 6.6µM
CC(=O)c1cnc2c(-c3ccccc3)c(C(F)(F)F)nn2c1C | n | u | n | n | n | n
O=C(NCCN1CCOCC1)c1sc2cc(Cl)ccc2c1Cl | 45.0 | n | 17.3 | n | n | n
CCOCC(=O)Nc1ccc(OCc2ccccc2)cc1 | 45.8 | u | 34.7 | n | n | n
Cc1ccc(-n2nc(C)c(/C=N/NC(=O)c3cccnc3)c2Cl)cc1 | n | u | n | n | n | n
CC(C)(C)NC(=O)C(=O)N/N=C/c1ccc(F)cc1 | 47.9 | n | 26.1 | x | n | n
CS(=O)(=O)c1ccc2nc(NC(=O)CN3C(=O)C4CC=CCC4C3=O)sc2c1 (stereo not given) | n | n | n | x | n | n
CCOC(=O)Cc1csc(NC(=O)/C=C\c2ccccc2Cl)n1 | 53 | n | 23 | n | n | n
O=C(COC(=O)Cc1ccc(S(=O)(=O)N2CCOCC2)s1)NCc1ccc(Cl)cc1 | n | x | n | n | n | n
COc1ccc2oc(=O)c(-c3nnc(NCc4ccco4)s3)cc2c1 | 62.5 | n | 31.1 | n | n | n
O=C(Nc1ccc(Cl)c([N+](=O)[O-])c1)c1ccc2c(c1)OCCO2 | 62 | n | 33 | x | n | n
COc1ccc(C)cc1NC(=O)C(c1ccccc1)N1CCNC(=O)C1 (stereo not given) | n | n | n | x | n | n
c1ccc(C2CNCCc3ccccc32)cc1 (stereo not given) | n | n[0.00184 µM] | n | n | n | 1.7µM
O=C(/C=C/c1cccs1)Nc1ccc([N+](=O)[O-])cc1 | 30 | n | 48 | n | n | n
Cc1ccc(C)c(NC(=S)NC(NC(=O)N(C)C)C(Cl)(Cl)Cl)c1 (stereo not given) | n | u | n | n | n | u
CCOC(=O)c1ccc2c(c1)nc(C1CCN(S(=O)(=O)c3cccs3)CC1)n2CC | n | 10.4µM | n | n | n | 8.28µM
SMILES | Shiga inhibitor | Pf growth 48h | CHX counter | NS1 inh | SARS PLP yeast | Pf growth 96h
CC(=O)Nc1ccc(S(=O)(=O)NCC(=O)OCC(=O)N2CCCCCC2)cc1 | x | n | x | x | n | n
O=C(CCOc1cccc(Br)c1)Nc1ccc(F)c(S(=O)(=O)N2CCOCC2)c1 | x | u | x | x | n | u
O=C(NCC(=O)N1CCN(Cc2ccccc2)CC1)c1ccc(Br)o1 | n | n | 14 | n | u | n
COc1ccc(NC(=O)c2cnc(SC)nc2C)c(OC)c1 | n | n | n | n | n | n
CCOC(=O)c1cc2c(ccn2C)n1Cc1ccc(Cl)cc1 | n | n | n | n | n | n
CCc1ccccc1NC(=O)CN(C)S(=O)(=O)c1ccc(-c2ccc(=O)[nH]n2)s1 | n | u | n | n | n | u
FCCCOc1ccc(-c2ccnc(-c3ccccc3)n2)cc1 | 81 | n | 28 | n | n | n
Nc1ccc(Oc2ccc3nc(-c4ccccc4)c(-c4ccccc4)nc3c2)cc1 | n | u | n | n | n | u
O=C1NC(=O)C(CCc2ccncc2)(CCc2ccncc2)C(=O)N1CCc1ccccc1 | n | u | n | n | n | 2.9µM
COc1ccc(/C=N/NC(=O)c2ccccc2OC)cc1COc1ccc(C)cc1 | n | n | n | n | n | n
CCOc1ccc(C(=O)N2CCN(c3ccccc3)CC2)cc1 | 30.0 | n | n | n | n | n
COCc1nn2c(N)c(-c3ccccc3)cnc2c1-c1ccccc1 | 33 | n | 38 | n | n | u
Cc1ccc(NC(=O)CN(C)C(=O)c2cc3ccccc3o2)cc1 | n | u | n | x | n | n
CCOc1ccc(/C=N/OCC(=O)NCc2ccco2)cc1 | n | n | n | x | n | n
O=C1C(Nc2ccccc2)=C(NS(=O)(=O)c2ccccc2)C(=O)c2ccccc21 | n | 10µM | n | n | n | 4.1µM
CC(NC(=O)C(=O)N1CCCCC1)C(c1cccs1)N1CCN(c2ccccc2F)CC1 (stereo not given) | n | u | n | n | n | 1.31µM
O=C(N/N=C/c1ccco1)c1cc2ccccc2o1 | 58.8 | n | 41.6 | n | n | n
O=C(O)c1ccccc1Cc1ccccc1 | n | x | n | x | x | x
O=C(COC(=O)c1ccc[n+]([O-])c1)Nc1cc([N+](=O)[O-])ccc1Cl | x | x | x | x | n | x
CCC(=O)Nc1ccc(N2CCN(Cc3ccccc3)CC2)cc1 | n | u | n | n | n | n
CCOc1ccc(S(=O)(=O)Oc2ccc3ccccc3c2)cc1 | 43.4 | n | 29.0 | n | n | n
CCN(CC)c1ccc(/C=N/NC(=O)Nc2nonc2N)cc1 | 65.5 | n | 56.6 | n | n | n
NC1=NC2(CCCCCC2)n2c(nc3ccccc32)N1 | n | u | n | n | n | u
O=C(Nc1nnc(Cc2ccccc2)s1)C1CCN(C(=O)c2ccco2)CC1 | n | n | n | n | n | n
Cc1nn(C)cc1CN(C)C(=O)c1cc(COc2ccc(F)cc2F)on1 | n | n | n | n | n | u
O=S(=O)(c1ccc2c(c1)OCO2)N1CCN(c2nnnn2-c2ccccc2)CC1 | n | u | 36 | n | n | u
Nc1nc(Nc2ccc(Cl)cc2)nc2ccccc12 | n | x | 30 | n | n | u
CN(C)/C=C(\C(=O)c1ccc(F)cc1F)c1nnnn1-c1ccccc1 | n | n | n | n | n | n
COc1ccccc1OCC(=O)Nc1cc2c(cc1C(=O)O)OCCCO2 | n | n | n | n | n | n
COC(=O)COc1ccc(-c2nccc(-c3ccccn3)n2)cc1 | n | u | n | n | n | u

Screening results deposited in PubChem by National Center for Advancing Translational Sciences (NCATS).
